The results in this text go back to PubChem BioAssay (Tox21).

Inconclusive results are not listed. Values without a mark were called inactive. Calls of active or inactive are those of the source. Calls come from the whole dose curve; as a rule, active = well fitted activation curve with a large enough effect in the repeat runs; inconclusive = weak or mixed curves; inactive = no such curve, though single readings can be large or run the other way.
% is set by controls: 0 for no effect and ±100 for the full control effect; potency is the fitted concentration of half-maximal effect.

Nuclear receptor subfamily 1 group I member 3 (Homo sapiens), sequence (Q14994 whole entry, looked up): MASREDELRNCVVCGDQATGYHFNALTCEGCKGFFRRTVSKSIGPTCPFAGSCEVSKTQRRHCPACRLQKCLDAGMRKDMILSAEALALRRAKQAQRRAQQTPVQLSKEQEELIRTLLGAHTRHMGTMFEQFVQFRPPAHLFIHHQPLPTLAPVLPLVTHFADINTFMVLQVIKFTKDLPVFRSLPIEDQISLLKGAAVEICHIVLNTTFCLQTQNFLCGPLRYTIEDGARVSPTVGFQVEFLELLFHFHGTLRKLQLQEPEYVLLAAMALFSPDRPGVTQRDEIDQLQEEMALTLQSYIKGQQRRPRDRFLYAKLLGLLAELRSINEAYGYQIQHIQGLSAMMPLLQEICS

This experiment has as its target Nuclear receptor subfamily 1 group I member 3 (Homo sapiens) (UniProt Q14994). Put plainly: qHTS assay to identify small molecule agonists of the constitutive androstane receptor (CAR) signaling pathway (AID 1224839).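 For activation: HepG2 cells stably carrying human CAR and a CYP2B6 luciferase reporter.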 Note: nearly all actives have a fitted effect of over 15% in size. Conditions: HepG2 hCAR CYP2B6-luciferase, agonist mode, 24 h; series mostly up to 92.4 µM; activation: at the top concentration. In short, it runs like this: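 Stable hCAR/CYP2B6-2.2kb HepG2 line in DMEM with 10% FBS; compounds (15 concentrations) and 0.75 uM PK11195 final, 24 h at 37 C/5% CO2, then ONE-Glo luminescence after 30 min.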
In general terms: Quantitative high-throughput screening tests each substance at several concentrations.
With `Clc1cc(Cl)c(Cl)nc1Cl`, the “activation” value is -0.332%. Take `C[C@@H]1CCC[C@H](C)N1`: the “activation” value was -0.356% [at 42.5 µM].

`CCOC(=O)OC(C)OC1=C(C(=O)Nc2ccccn2)N(C)S(=O)(=O)c2ccccc21` (configuration not stated): the “activation” value was 7.34% [at 42.5 µM].

On to `O=C(O)CC(C(=O)O)S(=O)(=O)O` (configuration not stated), for which the “activation” value is -2.8%. On the same count and under the same terms, then `[O-][n+]1cccc(CO)c1`, with 0.322% [at 42.5 µM]; and `CC(=O)c1ccccc1[N+](=O)[O-]`, with 2.17%.

For `Cc1cccc(C)c1NC(=O)CC12CCCN1CCC2`, the “activation” value is -0.0119% [at 42.5 µM]. On the same count and under the same terms, then `OCCCCCO`, with 2.25%; and `CC(COc1ccccc1)NN` (configuration not stated), with 1.2% [at 42.5 µM]; and `NS(=O)(=O)Cc1noc2ccccc12`, with 0.025% [at 42.5 µM]. Still for that read-out and setting: then `Cc1cc(C)c(N=Nc2c(O)c(S(=O)(=O)O)cc3cc(S(=O)(=O)O)ccc23)cc1C`, with 7.37% [at 8.39 µM]; and `Nc1c2c(nc3c1CCC3)CCCC2`, with -1.06% [at 42.5 µM]; and `O=S(=O)(O)c1cccc2c(S(=O)(=O)O)cccc12`, with -1.98%.

As for `CCCCCCCCN1CCCC1=O`, the Potency is 30.6 µM (active). `CNCC(O)c1ccc(O)c(O)c1` (configuration not stated): the “activation” value is -1.36% [at 42.5 µM]. Same read-out and setting: then `O=S(=O)(O)c1cccc(S(=O)(=O)O)c1`, with 1.74%; and `CCCO[Si](OCCC)(OCCC)OCCC`, with -0.67%; and `CC[C@H]1OC(=O)[C@H](C)[C@@H](O[C@H]2C[C@@](C)(OC)[C@@H](O)[C@H](C)O2)[C@H](C)[C@@H](O[C@@H]2O[C@H](C)C[C@H](N(C)C)[C@H]2O)[C@](C)(OC)C[C@@H](C)C(=O)[C@H](C)[C@@H](O)[C@]1(C)O`, with -6.07%. Still for that read-out and setting: in the case of `C=CCCCCCCCCC(=O)OCC` it was 3.28%; in that of `CO[Si](C)(OC)c1ccccc1`, -3.99%.

On to `C=CCCC(=O)O`, for which the “activation” value is 1.25%. Take `O=Cc1cccc(Br)c1`: the “activation” value was 4.13%.
